Results reported in PubChem BioAssay (Tox21).
“And” between values parts separate entries of the source, which are not always exact repeats. Equal values may be shown once. Inconclusive results are not listed. The source made the active and inactive calls. Unless noted, calls come from the whole dose curve; as a rule, active = well fitted curve in the direction sought with a large enough effect in the repeat runs; inconclusive = weak or mixed curves; inactive = no such curve, though single readings can be large; an effect the other way counts as inactive or inconclusive.

Columns and labels:
[1] = qHTS assay to test for compound auto fluorescence at 535 nm (green) in HEK293 cells (AID 720680)
[2] = qHTS assay to test for compound auto fluorescence at 460 nm (blue) in HEK293 cell free culture (AID 720681)
Method in brief: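 Blue fluorescence (Ex 405/Em 460 nm, triamterene-equivalent) was read immediately after pin transfer of compound or DMSO into medium (DMEM, 10% FBS) without cells.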

[3] = qHTS assay to test for compound auto fluorescence at 535 nm (green) in HEK293 cell free culture (AID 720682)
Method in brief: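 Compounds were pin-transferred into cell-free DMEM with 10% FBS, and green fluorescence was read at excitation 485 nm and emission 535 nm. Intensities were expressed as fluorescein-equivalent values.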

[4] = qHTS assay to test for compound auto fluorescence at 590 nm (red) in HEK293 cell free culture (AID 720683)
Method in brief: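 Red-channel autofluorescence of compounds in culture medium (DMEM, 10% FBS), no cells, measured at 540/590 nm. Rose Bengal sodium is the reference fluorophore for equivalence.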

[5] = qHTS assay to test for compound auto fluorescence at 590 nm (red) in HepG2 cell free culture (AID 720684)
Method in brief: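 Steps: dispense MEM/10% FBS medium, no cells; pin compound or DMSO vehicle; read red channel, Ex/Em 540/590 nm. Output given as Rose Bengal sodium equivalents.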

[6] = qHTS assay to test for compound auto fluorescence at 460 nm (blue) in HepG2 cell free culture (AID 720685)
Method in brief: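 Compound (23 nL) or DMSO pinned into cell-free MEM with 10% FBS; blue fluorescence read at 405/460 nm excitation/emission, expressed as auto-fluorescence equivalency to triamterene.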

[7] = qHTS assay to test for compound auto fluorescence at 535 nm (green) in HepG2 cell free culture (AID 720686)
[8] = qHTS assay to test for compound auto fluorescence at 460 nm (blue) in HepG2 cells (AID 720687)
Method in brief: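 Blue-channel autofluorescence (Ex/Em 405/460 nm, triamterene-equivalent) was measured after 1 hr compound exposure at 37 C, 5% CO2. Cells were HepG2, plated overnight at 37 C in MEM plus 10% FBS.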

[9] = molecular target: Glucocorticoid receptor (Homo sapiens) (UniProt P04150); test: qHTS assay to identify small molecule agonists of the glucocorticoid receptor (GR) signaling pathway (AID 720691; active = well fitted activation curve with a large enough effect in the signal ratio in the repeat runs, not every such curve was filed as active; the % refers to the signal ratio); details: GR-bla HeLa, beta-lactamase reporter ratio, 18 h; activation: at 62.4 µM (top of the series)
Method in brief: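 Beta-lactamase reporter activity, read as fluorescence intensity, was measured in GR-bla HeLa cells exposed to compounds for 18 h at 37 C and then loaded with LiveBLAzer B/G FRET substrate for 2 h at room temperature.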

[10] = qHTS assay to identify small molecule antagonists of the glucocorticoid receptor (GR) signaling pathway - cell viability counter screen (AID 720693); note: nearly all actives have a fitted effect of over 55% in size
[11] = qHTS assay for identifying genotoxic compounds that show differential cytotoxicity against isogenic chicken DT40 cell lines with known DNA damage response pathways - wild type cell line (AID 743012); note: nearly all actives have a fitted effect of over 60% in size
Method in brief: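 Quantitative HTS on parental DT40 cells: 40 h compound treatment at 37 C/5% CO2, with viability then determined by CellTiter-Glo luminescence. Values serve as the DNA repair-proficient reference for differential cytotoxicity.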

[12] = qHTS assay for identifying genotoxic compounds that show differential cytotoxicity against isogenic chicken DT40 cell lines with known DNA damage response pathways - Rad54/Ku70 mutant cell line (AID 743015); note: nearly all actives have a fitted effect of over 60% in size; note: potency is the fitted concentration of half-maximal effect
[13] = qHTS assay to identify small molecule antagonists of the androgen receptor (AR) signaling pathway - cell viability counter screen (AID 743033; note: nearly all actives have a fitted effect of over 45% in size)
[14] = qHTS assay to identify small molecule antagonists of the androgen receptor (AR) signaling pathway using the MDA cell line - cell viability counter screen (AID 743041; note: nearly all actives have a fitted effect of over 45% in size)
Method in brief: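 Cells were plated at 3,000 per well and left 5 h. Compounds in DMSO were then pinned in, followed by R1881. After 16 h at 37C, CellTiter-Fluor fluorescence gave viability.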

[15] = molecular target: Androgen receptor (Homo sapiens) (UniProt P10275); test: qHTS assay to identify small molecule agonists of the androgen receptor (AR) signaling pathway (AID 743036; active = well fitted activation curve with a large enough effect in the signal ratio in the repeat runs, with a control signal flat, not every such curve was filed as active; the % refers to the signal ratio; note: potency is the fitted concentration of half-maximal effect)
Method in brief: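 Activation was read as beta-lactamase FRET signal from LiveBLAzer B/G substrate, added for 2 h at room temperature. Before that, GeneBLAzer AR-UAS-bla GripTite (HEK293) cells had 16 h compound exposure at 37C.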

[16] = molecular target: Androgen receptor (Homo sapiens) (UniProt P10275); test: qHTS assay to identify small molecule agonists of the androgen receptor (AR) signaling pathway using the MDA cell line (AID 743040; note: nearly all actives have a fitted effect of over 20% in size; note: potency is the fitted concentration of half-maximal effect)
Method in brief: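 Cells plated, 5 h at 37C/0% CO2; compound or DMSO pinned; 16 h at 37C; ONE-Glo added; luminescence measured after 30 min at room temperature. Reporter line: MDA-kb2 with MMTV-luciferase responsive to AR and GR.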

[17] = molecular target: Androgen receptor (Homo sapiens) (UniProt P10275); test: qHTS assay to identify small molecule antagonists of the androgen receptor (AR) signaling pathway using the MDA cell line (AID 743042; note: nearly all actives have a fitted effect of over 55% in size)
Method in brief: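 Antagonist mode: compounds plus R1881 agonist added to MDA-kb2 AR-luc cells, incubated 16 h at 37C. Luciferase reporter luminescence quantified, with multiplexed CellTiter-Fluor readout for cell viability.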

[18] = qHTS assay for identifying genotoxic compounds that show differential cytotoxicity against isogenic chicken DT40 cell lines with known DNA damage response pathways - Rev3 mutant cell line (AID 743014); note: nearly all actives have a fitted effect of over 55% in size; note: potency is the fitted concentration of half-maximal effect
[19] = molecular target: Androgen receptor (Homo sapiens) (UniProt P10275); test: qHTS assay to identify small molecule antagonists of the androgen receptor (AR) signaling pathway (AID 743035; active = well fitted inhibition curve with a large enough effect in the signal ratio in the repeat runs, not every such curve was filed as active; the % refers to the signal ratio)
Method in brief: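 Cell line: GeneBLAzer AR-UAS-bla GripTite (HEK293). Stimulus: R1881 added after compound. Exposure: 16 h, 37C, 5% CO2. Readout: LiveBLAzer B/G FRET fluorescence after 2 h at room temperature.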

Measured: Potency

Sequence of Glucocorticoid receptor (Homo sapiens) (P04150 whole entry, looked up): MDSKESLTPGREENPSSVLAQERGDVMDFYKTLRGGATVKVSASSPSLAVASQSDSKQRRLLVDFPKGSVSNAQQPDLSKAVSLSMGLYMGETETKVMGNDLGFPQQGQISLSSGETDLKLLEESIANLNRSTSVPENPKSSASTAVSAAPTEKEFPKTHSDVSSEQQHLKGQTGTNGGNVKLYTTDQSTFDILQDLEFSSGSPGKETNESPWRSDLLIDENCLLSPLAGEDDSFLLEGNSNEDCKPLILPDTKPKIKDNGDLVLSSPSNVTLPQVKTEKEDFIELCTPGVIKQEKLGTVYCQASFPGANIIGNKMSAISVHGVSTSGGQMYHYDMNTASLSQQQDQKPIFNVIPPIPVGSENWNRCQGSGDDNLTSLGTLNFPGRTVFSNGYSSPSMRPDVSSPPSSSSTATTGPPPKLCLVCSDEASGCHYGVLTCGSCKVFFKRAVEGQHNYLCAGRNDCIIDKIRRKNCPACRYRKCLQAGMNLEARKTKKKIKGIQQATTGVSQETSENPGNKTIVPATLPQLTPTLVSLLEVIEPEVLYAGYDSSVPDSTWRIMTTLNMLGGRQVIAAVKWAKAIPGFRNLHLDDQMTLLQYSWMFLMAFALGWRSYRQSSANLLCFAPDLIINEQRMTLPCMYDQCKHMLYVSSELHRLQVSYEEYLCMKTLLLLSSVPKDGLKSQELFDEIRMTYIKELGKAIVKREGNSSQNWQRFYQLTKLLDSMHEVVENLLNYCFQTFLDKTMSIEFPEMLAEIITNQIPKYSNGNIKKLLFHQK
Sequence of Androgen receptor (Homo sapiens) (P10275 whole entry, looked up): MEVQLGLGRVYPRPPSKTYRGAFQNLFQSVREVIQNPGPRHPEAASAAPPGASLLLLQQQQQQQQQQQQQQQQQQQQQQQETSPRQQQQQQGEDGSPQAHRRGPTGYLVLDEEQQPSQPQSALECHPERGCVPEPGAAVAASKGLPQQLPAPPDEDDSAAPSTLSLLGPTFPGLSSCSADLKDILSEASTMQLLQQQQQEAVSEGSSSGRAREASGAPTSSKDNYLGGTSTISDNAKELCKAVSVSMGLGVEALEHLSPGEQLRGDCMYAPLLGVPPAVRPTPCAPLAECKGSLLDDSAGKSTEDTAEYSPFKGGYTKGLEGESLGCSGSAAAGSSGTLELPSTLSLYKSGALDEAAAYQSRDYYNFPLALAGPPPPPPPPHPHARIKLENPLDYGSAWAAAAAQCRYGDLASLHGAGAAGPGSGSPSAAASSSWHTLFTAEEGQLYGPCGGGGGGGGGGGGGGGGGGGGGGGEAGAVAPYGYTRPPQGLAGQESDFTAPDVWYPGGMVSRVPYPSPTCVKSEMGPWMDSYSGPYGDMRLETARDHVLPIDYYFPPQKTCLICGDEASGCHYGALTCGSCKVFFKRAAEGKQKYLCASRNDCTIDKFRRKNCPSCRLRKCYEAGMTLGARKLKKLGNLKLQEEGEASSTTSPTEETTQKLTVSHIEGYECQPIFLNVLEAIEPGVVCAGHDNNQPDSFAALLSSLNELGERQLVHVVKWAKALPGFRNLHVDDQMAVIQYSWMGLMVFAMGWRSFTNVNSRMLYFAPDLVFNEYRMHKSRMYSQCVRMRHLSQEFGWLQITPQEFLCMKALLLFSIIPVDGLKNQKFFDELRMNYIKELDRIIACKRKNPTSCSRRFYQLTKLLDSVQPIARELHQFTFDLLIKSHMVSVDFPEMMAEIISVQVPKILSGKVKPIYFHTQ

CCCCCCCCC/C=C/CC1CC(=O)OC1=O (centres undefined)
not listed: [15] | [16] | [17] | [18] | [19]
inactive: all other assays above

C=C(C)C(=O)Nc1ccc(Cl)c(Cl)c1
not listed: [9] | [13] | [15] | [16] | [17] | [18] | [19]
inactive: all other assays above

CCCCCCCCCCCCOCCO
not listed: [11] | [13] | [18] | [19]
inactive: all other assays above

C[C@H]1C[C@@H]2[C@H]([C@@H](O)C[C@@]3(C)[C@H]2CC[C@]3(O)C(=O)CO)[C@@]2(C)C=CC(=O)C=C12
active: [15] 32.3 nM and 49 nM | [16] 50.7 nM and 38.6 nM
not listed: [9] | [14] | [18] | [19]
inactive: all other assays above

CC1=CCC2CC1C2(C)C (centres undefined)
not listed: [9] | [15] | [16] | [17] | [19]
inactive: all other assays above

OC[C@H]1O[C@@](CO)(O[C@H]2O[C@H](CO)[C@@H](O)[C@H](O)[C@H]2O)[C@@H](O)[C@@H]1O
not listed: [9] | [15] | [16] | [17] | [19]
inactive: all other assays above

c1ccc2c(c1)ccc1ccccc12
active: [18] 68.6 µM | [12] 30.6 µM
not listed: [11] | [13]
inactive: all other assays above

CC(C)CC(=O)CC(C)C
not listed: [9] | [15] | [16] | [17] | [19]
inactive: all other assays above

CC(=O)Nc1cccc(O)c1
not listed: [9] | [15] | [16] | [17] | [19]
inactive: all other assays above
